# The sample as a whole holds a higher share of hits than the screen did.
# PD-1 reverse act = activators reversing PD-1 mediated T-cell inhibition; 29,000 tested, under 10 active; AID 2316; activation, % (test concentration not listed); primary human CD4 T cells, PD-L1 beads, CellTiter-Glo 96 h; call rule not given here;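 further: 0% = median vehicle wells and 100% = positive control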
# STK33 inh = inhibitors of human STK33 kinase; Q9BYT3; ADP-Glo luminescence, MBP substrate; inhibition, % at 12.5 µM; actives 0.44% (n = 27,000); AID 2322; in the data active means inhibition above about 20%
# Target sequence (Q9BYT3 whole entry, looked up): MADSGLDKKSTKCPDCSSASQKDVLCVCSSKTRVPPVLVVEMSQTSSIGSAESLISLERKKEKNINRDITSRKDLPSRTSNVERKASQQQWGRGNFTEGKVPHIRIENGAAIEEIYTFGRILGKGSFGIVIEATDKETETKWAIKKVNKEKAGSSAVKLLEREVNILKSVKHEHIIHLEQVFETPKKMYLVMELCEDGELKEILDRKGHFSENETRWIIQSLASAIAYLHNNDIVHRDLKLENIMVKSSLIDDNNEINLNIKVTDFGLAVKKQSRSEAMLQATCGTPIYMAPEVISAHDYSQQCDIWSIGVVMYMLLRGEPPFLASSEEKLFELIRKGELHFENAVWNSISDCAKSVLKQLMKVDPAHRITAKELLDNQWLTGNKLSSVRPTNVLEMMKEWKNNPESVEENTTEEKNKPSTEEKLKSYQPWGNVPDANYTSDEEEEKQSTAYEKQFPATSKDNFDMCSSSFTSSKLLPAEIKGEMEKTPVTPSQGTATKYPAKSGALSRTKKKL
# NOMO-1 viab = STK33 inhibitor candidate reducing NOMO-1 cell viability; NOMO-1 AML viability, CellTiter-Glo luminescence, 72 h; inhibition, % (test concentration not listed); AID 2330; actives 7.5% (n = 37,000); in the data active means inhibition above about 80%
# * = called active by the depositor; ? = inconclusive; / = not tested or not shown.
SMILES,PD-1 reverse act,STK33 inh,NOMO-1 viab
C[C@H](CO)N1C[C@H](C)[C@H](CN(C)Cc2ccc(-c3ccccc3)cc2)Oc2ccc(NS(=O)(=O)c3ccc(Cl)cc3)cc2C1=O,0,/,114*
CC(=O)NC(=O)NCc1ccccc1,1,/,-3
CC1C(c2ccccc2)O/C(=N\S(=O)(=O)c2ccc(Cl)cc2)N1C (stereo not given),0,/,1
C[C@@H]1CN([C@H](C)CO)C(=O)Cc2cc(NC(=O)Nc3ccccc3)ccc2O[C@H]1CN(C)Cc1ccc(Oc2ccccc2)cc1,3,0,72
COc1ccc(NC(=O)Nc2cccc3c2O[C@@H](CN(C)Cc2ccc(-c4ccccc4)cc2)[C@H](C)CN([C@@H](C)CO)C3=O)cc1,/,/,18
O=C(c1ccccc1)c1ccc(-c2ccccc2)cc1,-1,/,91*
COc1ccc(S(=O)(=O)Nc2cccc3c2O[C@H](CN(C)Cc2ccc(C(=O)Nc4ccccc4N)cc2)[C@H](C)CN([C@@H](C)CO)C3=O)cc1,-2,/,127*
C[C@@H]1CN([C@@H](C)CO)C(=O)c2cc(NS(=O)(=O)c3ccc(Cl)cc3)ccc2O[C@@H]1CN(C)Cc1ccc(-c2ccccc2)cc1,0,/,123*
CC(C)=CCc1c(O)c(CC=C(C)C)c2c(c1O)C(=O)CC(c1ccccc1)O2 (stereo not given),-1,-4,35
O=S(=O)(c1cccc2cnccc12)N1CCCNCC1,2,41*,0
O=C(CN1C(=O)c2ccccc2S1(=O)=O)Nc1ccccc1Br,/,-2,35
COc1ccc(OC)c(NC(=O)Cn2cc(C(C)=O)c3ccccc32)c1,/,-1,46
CCOC(=O)c1c(CSc2nc(C)cc(C)n2)nc2c3ccccc3ccn12,-1,1,3
C=C1C(=O)O[C@@H]2/C=C(/C)[C@@H]3C/C=C(/C[C@@H](OC(=O)/C(=C/CO)CO)[C@@H]12)C[C@@](O)(C(C)C)C(=O)O3,-10,-4,107*
C[C@@H]1CN([C@@H](C)CO)C(=O)c2cccc(NC(=O)c3nc4ccccc4s3)c2O[C@H]1CN(C)Cc1ccc(C(=O)Nc2ccccc2N)cc1,-1,/,118*
C[C@H]1CN([C@@H](C)CO)C(=O)c2cccc(NC(=O)NC3CCCCC3)c2O[C@H]1CN(C)Cc1ccc(-c2ccccc2)cc1,-2,/,30
CCN(CC)c1ccc2cc(C(N)=O)c(=Nc3ccc(F)cc3)oc2c1,-1,/,94*
C[C@H](CO)N1C[C@H](C)[C@H](CN(C)Cc2ccc(-c3ccccc3)cc2)Oc2ccc(NS(=O)(=O)c3ccc(F)cc3)cc2C1=O,/,/,41
C[C@@H]1CN([C@H](C)CO)C(=O)c2cccc(NC(=O)Nc3ccc(C(F)(F)F)cc3)c2O[C@@H]1CN(C)Cc1ccc(C(=O)O)cc1,1,/,1
Cn1cnnc1S/C=C/C(=O)c1ccc(Cl)cc1,-4,/,116*
Cc1cccc(OCC(=O)Nc2cccc(-c3nc4cc(Cl)ccc4o3)c2C)c1,-2,-5,33
Cc1nn(C(=O)Cn2nc([N+](=O)[O-])cc2C)c(C)c1Cl,/,-1,-12
C[C@H](CO)N1C[C@H](C)[C@@H](CN(C)S(=O)(=O)c2cccs2)Oc2c(NC(=O)Nc3ccc(C(F)(F)F)cc3)cccc2C1=O,2,/,45
C[C@@H]1CCCCO[C@@H](CN(C)CC2CCCCC2)[C@@H](C)CN([C@H](C)CO)C(=O)c2cc(NC(=O)Nc3ccccc3)ccc2O1,0,0,122*
COC(=O)c1c(NC(=O)C(C)Oc2ccccc2F)sc2c1CCC2 (stereo not given),-1,2,35
SMILES,PD-1 reverse act,STK33 inh,NOMO-1 viab
O=S(=O)(Cc1ccc(Cl)cc1)CC(O)COc1ccc(F)cc1 (stereo not given),1,/,26
COc1ccc(C2C(C#N)=C(N)Oc3cc(C)n(CCc4ccc(OC)c(OC)c4)c(=O)c32)cc1 (stereo not given),-1,/,1
O=C(COc1cc(Cl)c(Cl)cc1Cl)Nc1ccccc1C(=O)N1CCCCC1,0,?,15
CCOC(=O)c1ccc(NC(=O)CSc2nc3cc4ccccc4cc3[nH]2)cc1,-6,11,111*
O=C(c1cccc2ccccc12)N1CCc2ccccc21,-2,/,43
C[C@H](CO)N1C[C@H](C)[C@@H](CN(C)Cc2ccc(Cl)c(Cl)c2)Oc2ccc(NC(=O)Nc3ccccc3)cc2C1=O,1,-1,?
C[C@H](CO)N1C[C@H](C)[C@H](CN(C)Cc2ccc(C(=O)Nc3ccccc3N)cc2)Oc2c(NC(=O)Nc3ccc(F)cc3)cccc2C1=O,0,/,97*
COc1ccc(S(=O)(=O)Nc2ccc3c(c2)CC(=O)N([C@@H](C)CO)C[C@H](C)[C@H](CN(C)Cc2ccccc2)O3)cc1,5,1,46
C[C@H](CO)N1C[C@H](C)[C@H](CN(C)Cc2ccc(C(F)(F)F)cc2)Oc2c(NC(=O)c3ccc(-c4nccs4)cc3)cccc2C1=O,/,/,98*
COc1ccc(C(=O)NCCn2cc(SCC(=O)Nc3ccccc3)c3ccccc32)cc1,-2,2,29
CC1CCC2(C(=O)OC3OC(CO)C(O)C(O)C3O)CCC3(C(=O)O)C(=CCC4C5(C)CCC(O)C(C)(C)C5CCC43C)C2C1C (stereo not given),1,2,9
COc1cc(OC)c2nc(C)c3c(c2c1)SCC3,-1,/,10
CC(NCCc1ccc(O)cc1)C(O)c1ccc(O)cc1 (stereo not given),/,4,-2
C[C@H](CO)N1C[C@H](C)[C@H](CN(C)S(=O)(=O)c2ccc(Cl)cc2)Oc2ccc(NC(=O)Nc3ccc(C(F)(F)F)cc3)cc2C1=O,0,1,63
CCN(CC)C(=S)SC1=CCS(=O)(=O)C1,1,/,24
C[C@H]1CN([C@@H](C)CO)C(=O)Cc2cc(NC(=O)Nc3ccc4c(c3)OCO4)ccc2O[C@H]1CN(C)S(=O)(=O)c1ccc(F)cc1,/,/,128*
CCOC(=O)c1cnc(SCC(=O)Nc2ccc(Cl)cc2Cl)nc1N,-6,-4,71
CC1CCC2(OC1)OC1CC3C4CC=C5C[C@@H](O)CC(O)[C@]5(C)C4CC[C@]3(C)C1C2C (stereo not given in full),2,-1,-15
COc1ccc2c(c1)OC/C(=C\c1ccc(OC)c(O)c1)C2=O,/,11,107*
O=c1cc(-c2ccccc2)oc2ccc(O)cc12,2,1,8
COc1cc(OC)c(C2=NOC(C(=O)Nc3cnn(C45CC6CC(CC(C6)C4)C5)c3)C2)cc1Cl (stereo not given),-1,2,26
C[C@H](CO)N1C[C@H](C)[C@@H](CN(C)Cc2ccc(C(=O)O)cc2)Oc2ccc(NC(=O)Nc3ccc(C(F)(F)F)cc3)cc2C1=O,2,/,-1

# Source: PubChem (Broad Institute)
